According to PubChem BioAssay (NCI):
Compounds without any hit were thinned out: in the full panel of roughly 83,000, 20% have a hit.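 Percent growth is the endpoint: 0 to 100 indicates growth inhibition (40 means 60% inhibition), 0 means no net growth, and negative values indicate cell death.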 A number with no mark means an inactive call. Calls of active or inactive are those of the source. The calls were made as follows: active = growth percent below 10; inactive = the rest.

How the values were obtained:
Test in all cases: NCI-60 one-dose screen, 48 h (100 = growth as untreated, 0 = no growth, -100 = all killed)
Settings in all cases: 10 µM unless noted
NCI-H23 lung = test system: NCI-H23 lung
NCI-H226 lung = test system: NCI-H226 lung
NCI-H322M lung = test system: NCI-H322M lung
HOP-62 NSCLC = test system: HOP-62 NSCLC
NCI-H460 lung = test system: NCI-H460 lung
HOP-92 NSCLC = test system: HOP-92 NSCLC
NCI-H522 lung = test system: NCI-H522 lung
A549/ATCC NSCLC = test system: A549/ATCC NSCLC
786-0 renal = test system: 786-0 renal
COLO 205 colon = test system: COLO 205 colon

| SMILES | growth (NCI-H23 lung) | growth (NCI-H226 lung) | growth (NCI-H322M lung) | growth (HOP-62 NSCLC) | growth (NCI-H460 lung) | growth (HOP-92 NSCLC) | growth (NCI-H522 lung) | growth (A549/ATCC NSCLC) | growth (786-0 renal) | growth (COLO 205 colon) |
| --- | --- | --- | --- | --- | --- | --- | --- | --- | --- | --- |
| COC(=O)[C@]12CC[C@@H](C)[C@H](C)[C@@H]1C1=CC[C@@H]3[C@@]4(C)C(C=O)=C[C@@](C)(COC(C)=O)[C@@H]4C(=O)C[C@@]3(C)[C@]1(C)CC2 | 34.2% | 38.7% | 77.2% | 50.1% | 18.8% | 47.7% | 12.9% | 14.2% | 37.3% | -9.64% (active) |
| c1ccc2cc3nc4cc5ccccc5cc4nc3cc2c1 | 88.8% | 97.3% | 109% | 83.5% | 99.8% | 94.3% | 99% | 88.4% | 108% | 77.7% |
| Cc1ccc(C(=NN=C(N)N)c2ccc(C)cc2)cc1 | -14.5% (active) | 12.3% | 30.5% | 13.1% | 2.86% (active) | -0.938% (active) | -13.8% (active) | 11.1% | -25% (active) | -83.2% (active) |
| CCc1c2c(nc3ccc(OC(=O)OCc4ccc(B5OC(C)(C)C(C)(C)O5)cc4)cc13)-c1cc3c(c(=O)n1C2)COC(=O)[C@]3(O)CC | -30.6% (active) | -59.9% (active) | 1.92% (active) | -10.7% (active) | -6.28% (active) | 9.38% (active) | -28.3% (active) | 3.37% (active) | 11.7% | 7.72% (active) |
| Cc1cc(C(=O)c2ccccc2)c(C)c2c1[nH]c1ccc(Cl)cc12 | 24.6% | 50.6% | 42% | 34.3% | 5.49% (active) | 54.8% | 20.8% | 19.6% | 24.4% | -24.8% (active) |
| COc1cc(Cn2ncc3ccc(NC(=O)c4cc5ccccc5oc4=N)cc32)cc(OC)c1OC | 80.8% | 88.6% | 89.6% | 64.9% | 91% | 71.9% | 20.3% | 50.7% | 68% | 55.1% |
| CC(C)CC(NC(=O)CN(Cc1ccccc1)S(C)(=O)=O)C(=O)O (stereo not given) | 93.1% | 104% | 93.8% | 96% | 98.7% | -0.442% (active) | 103% | 96.5% | 93.6% | 112% |
| Cc1ccc(-c2cc(-c3ccccc3C)[nH]c(=O)c2C#N)s1 | 92.4% | 93.1% | 79.1% | 90.4% | 98.7% | 54% | 87.5% | 87.9% | 78.8% | 117% |
| Cc1cc(NCc2cc(Nc3ccnc4cc(Cl)ccc34)ccc2F)nc(N2CCOCC2)n1 | 43.8% | 61.2% | 71.3% | -9.53% (active) | 39.8% | 42.5% | 21.8% | 59.4% | 1.21% (active) | 35.5% |
| N#C/C(=C\c1ccc2c(c1)OCO2)n1nnc2cc(F)c(F)cc21 | 67.5% | 69.5% | 86.2% | 69.4% | 77.5% | 46.5% | 18.3% | 79% | 89.2% | 87.4% |
| Cc1ccc(NS(=O)(=O)c2ccc3c(c2)C(=O)CC(c2ccc(C(=O)C(C)C)cc2)N3)cc1C (stereo not given) | 44.1% | 57.7% | 67.2% | 69.1% | 53.9% | 67.9% | 60.5% | 52.4% | 86.3% | 59.4% |
| CCC(CO)Nc1nc2ccc(Cl)cc2c2ccccc12 (stereo not given) | 73.9% | 65.3% | 47.2% | 60.3% | 25.1% | 48.9% | 58.6% | 55.3% | 41.6% | 86.4% |
| COc1ccc(-c2nc3sccn3c2-c2cc(-c3cc(OC)c(OC)c(OC)c3)on2)cc1 | 88.6% | 116% | 102% | 106% | 78.3% | -17.4% (active) | 87.9% | 104% | 96.6% | 94.2% |
| COc1ccc(C2=Nc3c(N)ncnc3NC(c3ccc4c(c3)OCO4)C2)cc1 (stereo not given) | 69.7% | 85.5% | 99.4% | 68.1% | 102% | 45.4% | 87.4% | 89.3% | 55.6% | 102% |
| CN1CCN(C(=O)c2c3c(n4ccccc24)C(=O)c2ncccc2C3=O)CC1 | 26.8% | 69.5% | 47.2% | 27.3% | 16.4% | 85.4% | 51.7% | 51.3% | 56.3% | 78.2% |
| Cc1c2c(c(C)c3c1oc1cc(O)ccc13)C(=O)N(CCN1CCCCC1)C2=O | 94.6% | 88.5% | 85.9% | 80% | 38.7% | 92.4% | 94.1% | 81.2% | 71.7% | 85.8% |
| COc1ccc2c(c1)O/C(=C/c1ccc(OCC(=O)c3ccccc3)cc1)C2=O | 98.1% | 104% | 97.2% | 93.6% | 118% | 98.6% | 94.5% | 93.2% | 101% | 129% |
| COc1ccc(C2C(c3nn[nH]n3)=C(N)Oc3c2ccc2ccccc32)cc1 (stereo not given) | 69.1% | 82.4% | 85.1% | 70.3% | 53.7% | 77.1% | 23.9% | 72.5% | 79.2% | 92.5% |
| C[n+]1cc2cc(C(N)=O)[nH]c3c(=N)c(Cl)c(N)c1c23 | 56.6% | 57.1% | 80.5% | 37.9% | 23.8% | 80% | 35.2% | 26.3% | 49.1% | 44.1% |
| O=S(=O)(O)c1ccc(N/N=C/c2ccccc2Cl)cc1 | 108% | 111% | 108% | 123% | 109% | 116% | 96.9% | 99.5% | 95.6% | 112% |
| N#Cc1c(N)nc(NCCO)nc1-c1ccc(F)cc1 | 96.7% | 77.1% | 102% | 93.3% | 103% | 75.9% | 86.6% | 71.8% | 97.1% | 92.5% |
| c1coc(-c2c3ccc(=[N+]4CCCCC4)cc-3oc3cc(N4CCCCC4)ccc23)c1 | -84.6% (active) | -86.1% (active) | -85.1% (active) | -81.1% (active) | -71.5% (active) | -68.1% (active) | -86.4% (active) | -57.9% (active) | -93.2% (active) | -70.1% (active) |
| Fc1cnc(NC2CC2)nc1-c1cnc2ccc(N3CCOCC3)cn12 | -7.34% (active) | 0.213% (active) | 4.31% (active) | 9.8% (active) | 4.3% (active) | 1.51% (active) | -18.5% (active) | 3.21% (active) | 11.2% | -22.1% (active) |
| CCCCCCCCn1ccc2cc(NC(=O)Cn3cc(CN4CCCC4)nn3)ccc21 | 87.3% | 95.5% | 49.5% | 74% | -64.5% (active) | 28% | 52.3% | 40.2% | 16.8% | -81.4% (active) |
| C=CCOC1=CC(=O)c2ccccc2C1=O | 50.6% | 100% | 91.6% | 95.6% | 105% | 114% | 74% | 91.4% | 102% | 110% |
| O=C1/C(=C\c2cccnc2)SC(=S)N1CCc1ccc(O)cc1 | 50% | 94.2% | 91.5% | 45.6% | 18.7% | 27.4% | 11.9% | 93.9% | 39.1% | 79.9% |
